High-throughput results: PubChem, several laboratories
An excerpt weighted towards active compounds, which were near 4.6% of everything screened.
tim10-1 inh – growth inhibitors of tim10-1 mutant yeast, primary screen, luminescence, uHTS; inhibition, % at 20 µM; AID 463190, 2010; S. cerevisiae tim10-1 ts strain growth, BacTiter-Glo, 24 h; actives 2.2% (n = 330,000);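 active = inhibition of at least 40%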;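 also: mutant grown at 25 °C; 0% = DMSO wells with yeast and 100% = wells holding no yeast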
NALP3 yeast inh – NALP3 inflammasome inhibitors in reconstituted yeast, primary screen, luminescence, uHTS | Yeast reconstituted NLRP3/ASC/caspase-1, beta-gal luminescence, 24 h | inhibition, % at 10 µM | actives 0.39% (n = 330,000) | AID 2825, 2010;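 active = inhibition of 50% or more; inactive = inhibition below 50%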;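 also: plate controls were induced DMSO wells for no effect and uninduced yeast grown without galactose for full effect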
SKKanGAS inh – S. pyogenes SKKanGAS growth inhibitors in kanamycin, primary screen, streptokinase expression inhibitor project, SKKanGAS strain, BacTiter-Glo luminescence | 6 h | inhibition, % at 7.5 µM | actives 1.3% (n = 300,000);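 active = mean replicate score, as percent of positive control median, at least 50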;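 also: strain carries kanamycin resistance gene driven by streptokinase promoter and grows in 40 µg/ml kanamycin; loss of luminescence reflects streptokinase promoter inhibition or plain growth inhibition; 0% = median of DMSO wells and 100% = positive control at its reference dose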
TIM10 inh – growth inhibitors of isogenic TIM10 control yeast, primary screen, counter-screen for tim10-1 yeast inhibitor project, luminescence, uHTS; AID 463195, 2010; S. cerevisiae TIM10 strain growth, BacTiter-Glo luminescence, 24 h; inhibition, % at 10 µM; actives 1.4% (n = 330,000);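 active = inhibition of 40% or more at the single tested concentration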;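 also: wild-type TIM10 isogenic control strain grown at permissive 25 °C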
tim23-1 inh – growth inhibitors of tim23-1 mutant yeast, primary screen, luminescence, uHTS. S. cerevisiae tim23-1 growth, BacTiter-Glo luminescence, 24 h. inhibition, % at 20 µM. actives 1.3% (n = 330,000);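 active = growth inhibition of the mutant yeast at or above 50%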;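 also: temperature-sensitive mutant grown at 25 °C; plate controls were DMSO-treated mutant yeast for no effect and medium wells lacking yeast for full effect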
tim10-1 conf – growth inhibitors of tim10-1 mutant yeast, confirmation, single concentration, luminescence, S. cerevisiae. shares compounds with tim10-1 inh. S. cerevisiae tim10-1 ts strain growth, BacTiter-Glo, 24 h. inhibition, % at 20 µM. actives 56% (n = 7,400);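 active = inhibition of yeast growth at or above a set limit in either of two repeat tests at 20 µM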;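 also: tim10-1 mutant grown at permissive 25 °C to find synthetic lethal compounds; 0% = DMSO yeast wells and 100% = medium wells without yeast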
TIM10 conf – growth inhibitors of wild-type TIM10 yeast, confirmation, counter-screen for tim10-1 synthetic lethality project, single concentration, luminescence, S. cerevisiae; shares compounds with TIM10 inh; S. cerevisiae tim10 strain growth, BacTiter-Glo luminescence, 24 h; inhibition, % at 10 µM; actives 63% (n = 4,600);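 active = inhibition of yeast growth at or above a set limit in either of two replicates at 10 µM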;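 also: this counterscreen used the strain with wild-type TIM10; 0% = yeast with DMSO and 100% = medium wells lacking yeast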
tim23-1 conf – tim23-1 mutant yeast growth inhibitors, confirmation, luminescence, single concentration; shares compounds with tim23-1 inh; actives 83% (n = 4,400); S. cerevisiae tim23-1 growth, BacTiter-Glo luminescence, 24 h; inhibition, % at 20 µM;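 active = inhibition above about 39% in either of two replicate wells at 20 µM, limit read from the data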;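 also: temperature-sensitive tim23-1 mutant grown at 25 °C; 0% = DMSO wells with yeast and 100% = medium wells without yeast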
Starred values were filed as active, the others as inactive; . = no result given.

SMILES	tim10-1 inh	NALP3 yeast inh	SKKanGAS inh	TIM10 inh	tim23-1 inh	tim10-1 conf	TIM10 conf	tim23-1 conf
Cc1ccc2c(n1)CC(C)(C)CC2=O	12	6	0	-5	20	.	.	.
COC(=O)C1=C(C)OC(N)=C(C#N)C1c1cc2cccc(C)c2nc1Cl (configuration not stated)	44*	23	-5	29	64*	29	.	58*
COc1ccc2c(C(=O)NCc3ccc4c(c3)OCO4)c(-c3ccc(S(C)(=O)=O)cc3)sc2c1	15	15	.	3	19	.	.	.
COc1ccc(-c2cc(C(F)F)nc(-n3nc(C)cc3C)n2)cc1	42*	30	28	52*	58*	36*	-10	45*
Nc1nc(-c2ccccc2)cs1	4	20	2	2	15	.	.	.
Cc1ccc(C2=NOC(=O)/C2=C\c2ccc(C)o2)cc1	59*	30	-6	45*	79*	39*	39*	80*
COc1ccc2c3n(nc2c1)CCN=C3c1cc(Cl)c(N)c(Cl)c1	42*	10	.	29	55*	18	.	51*
C=CCOc1ccc(C(=O)/C=C2/C(=O)Nc3ccccc32)cc1	84*	36	7	77*	88*	86*	90*	77*
CN1C2CCC1/C(=C\c1ccccc1)C(=O)/C2=C\c1ccccc1	47*	33	12	45*	53*	36*	23	55*
Cc1csc(SCC(=O)NC2CCC(C)CC2)n1 (configuration not stated)	-1	7	0	-4	-9	.	.	.
CCc1c(C)c2c(C)nn(-c3ccccc3)c2oc1=O	55*	12	24	42*	-1	54*	21	.
Cc1cc(Cl)ccc1OCC(=O)NNC(=O)CCOc1ccccc1	-19	8	.	-15	-10	.	.	.
O=C(COC(=O)c1cc([N+](=O)[O-])ccc1N1CCOCC1)Nc1ccc(Cl)cc1	-16	20	17	-21	-53	.	.	.
O=C(NC12CC3CC(CC(C3)C1)C2)c1ccc([N+](=O)[O-])o1	57*	33	93*	34	64*	67*	.	51*
CC(=O)N1/C(=C/c2ccc(N(C)C)cc2)C(=O)c2ccccc21	.	.	-4	.	.	.	.	.
Cc1cc2c(c(C)c1Cl)C(c1ccc3c(c1)OCO3)CC(=O)O2 (configuration not stated)	22	.	.	-7	45	.	.	.
COc1ccc(Br)cc1/C=c1\sc2nc(-c3ccco3)nn2c1=O	54*	4	12	42*	53*	44*	38*	55*
Cc1sc(N)nc1-c1ccc(Oc2ccccc2)cc1	40*	37	34	29	69*	50*	.	57*
CCN1/C(=C/c2ccc3cc(C)ccc3[n+]2CC)Sc2ccc3sccc3c21	46*	39	115*	68*	60*	45*	74*	69*
Cc1cccc(CN2C(=O)/C(=C\c3ccc(C(=O)NCCCN4CCN(C)CC4)cc3)Oc3ccccc32)c1	44*	18	11	5	62*	-18	.	46*
O=C1C[C@@H]2c3c(cccc3CN1Cc1ccc(F)cc1)C[C@@H](O)[C@H]2O	12	-15	.	-2	6	.	.	.
Cc1csc2ncnc(N3CCN(C(=S)Nc4ccc(C(F)(F)F)cc4)CC3)c12	28	18	15	23	21	.	.	.
COc1ccc(NC(=O)CSc2nc3sc(C)cc3c(=O)n2C)c(OC)c1	-22	25	0	-33	3	.	.	.
Cc1ccc2nc(N3CCN(C=O)CC3)nc(-c3ccccc3)c2c1	43*	34	0	29	60*	10	.	42*
CC(C)n1ncc2c(C(=O)NCC(=O)Nc3ccccc3Br)cc(C3CC3)nc21	42*	21	.	8	53*	26	.	44*
SMILES	tim10-1 inh	NALP3 yeast inh	SKKanGAS inh	TIM10 inh	tim23-1 inh	tim10-1 conf	TIM10 conf	tim23-1 conf
Cc1nnc(SCC(=O)Nc2ccc(N3CCN(S(C)(=O)=O)CC3)cc2)o1	-15	-8	0	7	3	.	.	.
CC(=O)c1ccc(N2CCN(C(=O)CNS(=O)(=O)c3ccc4c(c3)OCCCO4)CC2)c(F)c1	1	15	.	9	8	.	.	.
Fc1ccc(C2Nc3cccc4cccc(c34)N2)cc1	45*	-3	13	31	57*	30	.	51*
O=C(CSCc1cccc(Br)c1)N=Nc1c(O)[nH]c2ccccc12	45*	11	2	34	53*	20	.	59*
COc1ccc(C2CC2/C(C)=N/OC(=O)c2ccc(F)cc2)cc1 (configuration not stated)	49*	25	6	84*	77*	23	92*	61*
CCc1nn(C(C)C(=O)NCc2cccc(OC)c2)c(=O)c2cc3occc3n12 (configuration not stated)	14	2	3	-1	15	.	.	.
CCOC(=O)c1cnc2c(OC)cccc2c1N1CC(C)CC(C)C1 (configuration not stated)	42*	6	25	28	71*	35*	.	51*
Cc1ccc(-c2cc(-c3ccc(F)cc3)n[nH]2)c(O)c1	41*	25	38	23	61*	46*	.	51*
N#Cc1cn(-c2ccccc2)nc1-c1ccc2c(c1)OCCO2	16	5	0	7	2	.	.	.
CN(Cc1ccc(F)cc1)C(=O)c1cc(COc2ccc(-n3cncn3)cc2)on1	53*	13	2	41*	59*	37*	35*	43*
S=c1nc(C23CC4CC(CC(C4)C2)C3)[nH][nH]1	13	5	1	6	11	.	.	.
Cc1ccc2c(c1)cc(CN(Cc1cccs1)C(=O)c1ccco1)c1nnnn12	23	15	-2	36	28	.	.	.
Cc1cccc(/C(N)=N/OC(=O)CCCc2ccccc2)c1	61*	21	8	53*	59*	57*	45*	59*
